Data published in PubChem BioAssay (NCATS).
Inconclusive results are not listed. Entries that show only a call come without a potency. Activity calls are given as the source filed them. Unless noted, the call rests on the fitted dose curve; in most records, active means well fitted curve in the direction sought with a large enough effect; inconclusive means small, poorly fitted or top-dose-only effect, or another doubt; inactive means no such curve, though single readings can be large; an effect the other way counts as inactive or inconclusive.

Tests used:
[1] = Cell Viability - Hek293 (AID 427;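 active means compounds whose dose-response curve shows a full or clear partial loss of cell viability, called from curve shape rather than a numeric limit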;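 further: potency means the concentration at half of the fitted maximal effect; cells exposed to compound for 40 hours at 37 °C before reading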); conditions: qHTS
How it was run: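 Luminescent ATP read-out (CellTiter-Glo, 20 min RT) after 40 hr compound exposure at 37 °C in complete medium. Signal normalized to DMSO (basal) and 100 uM tamoxifen (100% inhibition); concentration-response fitted with the standard Hill equation to give AC50.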

[2] = Cell Viability - SK-N-SH (AID 435; calls by dose curve;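 further: potency means the concentration at half of the fitted maximal effect; compound exposure lasted 40 h at 37 °C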); conditions: SK-N-SH neuroblastoma cell viability qHTS
How it was run: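 SK-N-SH human neuroblastoma cells (1500/well) were exposed to compounds in complete medium for 40 h at 37 °C, and intracellular ATP was then measured by CellTiter-Glo luminescence. AC50 was taken from Hill fits, normalized to DMSO and 100 uM tamoxifen.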

[3] = Cell Viability - HUV-EC-C (AID 542); conditions: HUV-EC-C endothelial cell viability, qHTS; series mostly up to 92.2 µM; further: nearly all actives have a fitted effect of over 35% in size
How it was run: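 HUV-EC-C normal human vascular endothelial cells, 1000 cells/well, pre-incubated 5 hr at 37 °C, then exposed to compounds for 40 hr at 37 °C in complete medium. Viability measured as intracellular ATP by CellTiter-Glo luminescence; AC50 from Hill fits.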

[4] = Cell Viability - H-4-II-E (AID 543); conditions: H-4-II-E rat hepatoma viability; series mostly up to 92.2 µM; further: nearly all actives have a fitted effect of over 35% in size
How it was run: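 Rat hepatoma H-4-II-E cells (1500/well) were plated, incubated 5 hr at 37 °C, then exposed to compounds for 40 hr at 37 °C. Cellular ATP was read by CellTiter-Glo luminescence; AC50 came from Hill-equation fits of concentration-response data.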

[5] = Cell Viability - SH-SY5Y (AID 544); conditions: SH-SY5Y neuroblastoma cell viability; viability change, negative = cytotoxic: at 92.2 µM (top of the series); further: nearly all actives have a fitted effect of over 55% in size
How it was run: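 Human neuroblastoma SH-SY5Y cells (1500/well) in complete medium were exposed to compounds for 40 hr at 37 °C; intracellular ATP was then quantified by CellTiter-Glo luminescence after 20 min at room temperature. AC50 came from Hill-equation concentration-response fits.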

[6] = Cellular Toxicity (caspase-3) Renal Proximal Tubule (AID 667); conditions: renal proximal tubule cells; series mostly up to 91.7 µM;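 further: cells exposed to compound for 16 hours at 37 °C before detection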
How it was run: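 Primary rat proximal tubule cells, 1000/well, 5 h plating at 37 °C, then compound 16 h at 37 °C. Caspase-Glo 3/7 reagent, 1 h RT, luminescence. Normalized to DMSO (basal) and 10 uM staurosporine (100%); Hill-fit AC50.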

[7] = target: Cytochrome P450 3A4 (Homo sapiens) (UniProt P08684); assay: qHTS Assay for Inhibitors and Substrates of Cytochrome P450 3A4 (AID 884); conditions: recombinant CYP3A4, Luciferin-PPXE luminescence; series mostly up to 57.1 µM; further: nearly all actives have a fitted effect of over 50% in size
Chain of Cytochrome P450 3A4 (Homo sapiens) (P08684 whole entry, looked up): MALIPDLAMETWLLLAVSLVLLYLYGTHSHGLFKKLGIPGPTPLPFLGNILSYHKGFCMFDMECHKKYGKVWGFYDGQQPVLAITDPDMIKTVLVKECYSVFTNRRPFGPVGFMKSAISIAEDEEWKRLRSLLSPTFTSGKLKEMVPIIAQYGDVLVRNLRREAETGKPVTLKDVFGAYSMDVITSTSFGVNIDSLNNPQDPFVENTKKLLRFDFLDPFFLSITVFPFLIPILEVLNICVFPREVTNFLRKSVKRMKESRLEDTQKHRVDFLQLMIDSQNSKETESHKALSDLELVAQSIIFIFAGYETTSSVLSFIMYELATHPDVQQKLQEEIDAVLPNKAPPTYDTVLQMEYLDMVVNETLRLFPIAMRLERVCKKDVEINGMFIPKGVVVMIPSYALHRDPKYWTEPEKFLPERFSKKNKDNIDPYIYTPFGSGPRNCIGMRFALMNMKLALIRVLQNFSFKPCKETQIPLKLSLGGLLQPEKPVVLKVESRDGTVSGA
How it was run: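 20 nM human CYP3A4 with 25 uM Luciferin-PPXE (at KM) in 200 mM KPO4, preincubated 10 min with compound; NADPH regeneration started a 60 min RT reaction. Luciferin detected by luminescence, normalized to 57 uM ketoconazole as full inhibition.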

[8] = MultiTox-Fluor Cytotoxicity Assay - LYMP1-002 - Dead Cells (AID 960); conditions: LYMP1-002 lymphoblastoid cells, dead-cell protease fluorescence; series mostly up to 46.1 µM; further: nearly all actives have a fitted effect of over 60% in size
How it was run: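 Human lymphoblastoid cells (LYMP1-002), 2500/well in complete medium, were exposed to compounds for 16 hr at 37 C. Dead-cell protease activity was read as bis-AAF-R110 fluorescence (Ex/Em 485/520), normalized to DMSO and 15 uM tetraoctylammonium bromide; AC50 from Hill fits.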

[9] = Cell Viability - LYMP2-004 (AID 966); conditions: LYMP2-004 lymphoblastoid cell viability, qHTS; series mostly up to 92.2 µM; further: nearly all actives have a fitted effect of over 65% in size
How it was run: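 Human lymphoblastoid cells (2500/well) in complete medium were treated with compounds for 24 hr at 37 C, then intracellular ATP was measured by CellTiter-Glo luminescence. AC50 values came from Hill-equation fits of concentration-response data.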

[10] = Cell Viability - LYMP2-005 (AID 967); conditions: LYMP2-005 lymphoblastoid cell viability; series mostly up to 92.2 µM
How it was run: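 CellTiter-Glo luminescence (cellular ATP) read-out; LYMP2-005 lymphoblastoid cells, 2500/well, 5 h pre-incubation, then 24 h compound exposure at 37 C in complete medium. Tetraoctylammonium bromide positive control; AC50 by standard Hill fit.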

[11] = Cell Viability - LYMP2-012 (AID 982); conditions: LYMP2-012 lymphoblastoid cell viability qHTS; series mostly up to 92.2 µM;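 further: cellular ATP by luciferase luminescence where a drop means cytotoxicity; cells exposed to compound for one day before reading; nearly all actives have a fitted effect of over 55% in size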
[12] = Cell Viability - LYMP2-018 (AID 985); conditions: LYMP2-018 lymphoblastoid cells, viability (qHTS); series mostly up to 92.2 µM;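 further: compound exposure lasted 24 hr at 37 °C; nearly all actives have a fitted effect of over 50% in size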
How it was run: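 Human lymphoblastoid cells (2500/well) were pre-incubated 5 hr at 37 C, then exposed to compounds for 24 hr at 37 C in complete medium. Viability was read as intracellular ATP by CellTiter-Glo luminescence; AC50 values came from Hill-equation fits.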

[13] = Cell Viability - LYMP1-002 - Assay at 40 hr (AID 994); conditions: LYMP1-002 lymphoblastoid cell viability; series mostly up to 92.2 µM; further: nearly all actives have a fitted effect of over 60% in size
How it was run: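 Human lymphoblastoid cells, 2500/well in complete medium, were preincubated 5 hr at 37 C, then exposed to compounds for 40 hr at 37 C. Intracellular ATP was read by CellTiter-Glo luminescence after 30 min at room temperature; AC50 from Hill-equation fits.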

[14] = qHTS assay for small molecule agonists of retinoid X receptor alpha signaling (AID 588544; calls by dose curve); conditions: HEK293T RXRa-UAS-bla, beta-lactamase reporter, 18 h; 530 nm emission
[15] = target: Retinoic acid receptor RXR-alpha (Homo sapiens) (UniProt P19793); assay: as above; conditions: HEK293T RXRa-UAS-bla, beta-lactamase reporter, 18 h; series mostly up to 76.7 µM
Chain of Retinoic acid receptor RXR-alpha (Homo sapiens) (P19793 whole entry, looked up): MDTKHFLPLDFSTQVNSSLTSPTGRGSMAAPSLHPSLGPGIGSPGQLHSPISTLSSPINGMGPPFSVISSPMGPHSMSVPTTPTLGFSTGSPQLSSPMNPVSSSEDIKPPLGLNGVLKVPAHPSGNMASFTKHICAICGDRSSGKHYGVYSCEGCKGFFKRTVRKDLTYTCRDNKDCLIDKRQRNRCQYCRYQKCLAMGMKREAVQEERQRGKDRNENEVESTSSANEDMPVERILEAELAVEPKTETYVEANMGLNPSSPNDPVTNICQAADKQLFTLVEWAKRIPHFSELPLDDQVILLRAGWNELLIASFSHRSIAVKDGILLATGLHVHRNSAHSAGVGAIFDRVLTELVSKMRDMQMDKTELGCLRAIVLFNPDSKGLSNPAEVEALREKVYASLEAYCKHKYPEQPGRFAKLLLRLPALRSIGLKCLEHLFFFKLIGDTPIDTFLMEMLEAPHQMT

[16] = qHTS assay for small molecule antagonists of retinoid X receptor alpha signaling (AID 588546; active means well fitted inhibition curve with a large enough effect in the signal ratio, with a control signal flat, not every such curve was filed as active; the % refers to the signal ratio;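 further: cells stimulated with 9-cis-retinoic acid as agonist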); conditions: HEK293T RXRa-UAS-bla, beta-lactamase ratio, antagonist mode; measured here: W530 green channel, cytotoxicity proxy
How it was run: (§1)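 Beta-lactamase reporter inhibition, read as CCF4 fluorescence ratio (ex 405, em 460/530 nm) after 2 h at RT. HEK293T UAS-bla cells, 2500/well, were stimulated with 9-cis-RA at 500 or 100 nM final alongside test compound for 18 h at 37 C.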

[17] = target: Retinoic acid receptor RXR-alpha (Homo sapiens) (UniProt P19793); assay: as above; conditions: HEK293T RXRa-UAS-bla, beta-lactamase ratio, antagonist mode
How it was run: as §1

[18] = target: Tumor necrosis factor (Homo sapiens) (UniProt P01375); assay: qHTS assay to identify small molecules that stimulate Tumor Necrosis Factor-alpha (TNF-alpha) secretion (AID 651757; active means well fitted curve in the direction sought with a large enough effect in the signal ratio; the % refers to the signal ratio); conditions: Human cells, HTRF 665/615 ratio; series mostly up to 92.2 µM
Chain of Tumor necrosis factor (Homo sapiens) (P01375 whole entry, looked up): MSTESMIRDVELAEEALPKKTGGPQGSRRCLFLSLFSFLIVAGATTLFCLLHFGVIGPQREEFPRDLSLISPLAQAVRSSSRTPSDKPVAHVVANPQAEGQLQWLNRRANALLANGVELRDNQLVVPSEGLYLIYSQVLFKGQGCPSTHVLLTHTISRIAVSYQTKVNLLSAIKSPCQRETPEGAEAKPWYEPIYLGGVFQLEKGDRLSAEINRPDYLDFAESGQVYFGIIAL
How it was run: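 THP-1 cells were exposed to compounds for 17 hrs at 37 C, after which secreted TNF-alpha was measured by homogeneous HTRF (TR-FRET) using cryptate- and XL665-labeled anti-TNF-alpha antibodies, read after 3 hr at room temperature.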

[19] = qHTS assay for environmental chemicals that activate the Aryl hydrocarbon Receptor (AhR) signaling pathway (AID 651777); conditions: 1A2-DRE human hepatoma cells, luciferase, 24 h; activation: stronger effect = higher value; further: nearly all actives have a fitted effect of over 15% in size
How it was run: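 Induction of CYP1A2 transcription through AhR is detected by luciferase in 1A2-DRE hepatoma cells. Compounds or DMSO act for 24 hr at 37 C before a 30 min One-Glo step at room temperature.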

[20] = qHTS assay for small molecule agonists of the antioxidant response element (ARE) signaling pathway measured by Nrf2-dependant transcriptional activity (AID 720636; active means well fitted curve in the direction sought with a large enough effect in the repeat runs; an effect the other way counts as inactive or inconclusive;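 further: HepG2 cells with an ARE-driven luciferase reporter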); conditions: ARE-luc HepG2, Nrf2 luciferase reporter, 16 h; series mostly up to 92.4 µM
How it was run: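 We exposed ARE-luc HepG2 cells, seeded in assay medium with 1% dialyzed FBS and allowed 6 hr to adhere, to test compounds overnight (16 hr, 37 C) before measuring luciferase with ONE-Glo.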

SMILES	Potency [1]	Potency [2]	Potency [3]	Potency [4]	Potency [5]	outcome [6]	Potency [7]	Potency [8]	Potency [9]	Potency [10]	Potency [11]	Potency [12]	Potency [13]	max response [14] [%]	outcome [15]	max response [16] [%]	max response [17]	outcome [18]	activation [19]	Potency [20]
OCCOCCO	> 92 µM (inactive)	> 92 µM (inactive)	inactive	inactive	inactive	inactive	inactive	inactive	inactive	inactive	inactive	inactive	inactive	-9.96	inactive	2.28	1.12% (inactive)	inactive	-0.842% (inactive)	inactive
O=[N+]([O-])c1cccc(O)c1	> 92 µM (inactive)	> 92 µM (inactive)	inactive	inactive	inactive	inactive	inactive	inactive	inactive	inactive	inactive	inactive	inactive	0.893	inactive	-2.66	-5.97% (inactive)	inactive	1.58% (inactive)	inactive
Clc1cccc2ccccc12	> 92 µM (inactive)	> 92 µM (inactive)	inactive	inactive	inactive	inactive	inactive	inactive	inactive	inactive	inactive	inactive	inactive	0.056	inactive	-3.08	-3.67% (inactive)	inactive	-0.754% (inactive)	inactive
O=Cc1ccc(Cl)cc1Cl	> 92 µM (inactive)	> 92 µM (inactive)	inactive	inactive	inactive	inactive	inactive	inactive	inactive	–	inactive	inactive	inactive	-11.7	inactive	-13.3	2.38% (inactive)	inactive	-0.378% (inactive)	inactive
C=C(Cl)CSC(=S)N(CC)CC	> 92 µM (inactive)	> 92 µM (inactive)	inactive	inactive	inactive	inactive	–	inactive	inactive	inactive	inactive	–	inactive	-16.2	inactive	-2.71	1.31% (inactive)	inactive	0.101% (inactive)	inactive
